Screen size: about 5,500 compounds; about 2,000 (36%) were called active. Inconclusive results (about 18%) are left out. Rule as the data show it: active = normalized growth mostly below about 0.91 (no sharp cut-off); inconclusive = no clear call, values can overlap the other calls; inactive = mostly above about 0.92. This is one part of the list.
Experiment: chemical genetic growth profiling, strain panel (AID 1159580);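 also: tested at 20 µM; growth read once vehicle control cultures reached saturation at 30 °C; 1 = growth at the plate median or of vehicle wells; lower values mean less growth of the strain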
Settings: growth OD

Measured: normalized growth

CC(=O)N(O)CCCCCNC(=O)CCC(=O)N(O)CCCCCNC(=O)CCC(=O)N(O)CCCCCN
inactive: S. cerevisiae deletion strains, locus YJR066W, strain TOR1, stronger effect = lower value 0.95 | S. cerevisiae deletion strains, locus YJR075W, strain HOC1, stronger effect = lower value 1.01 | S. cerevisiae deletion strains, locus YKL009W, strain mrt4, stronger effect = lower value 1.01 | S. cerevisiae deletion strains, locus YKL068W, stronger effect = lower value 1.05 | S. cerevisiae deletion strains, locus YKL085W, strain MDH1 (second series), stronger effect = lower value 1.02 | S. cerevisiae deletion strains, locus YKL085W, strain MDH1, stronger effect = lower value 1.02 | S. cerevisiae deletion strains, locus YKL160W, strain elf1, stronger effect = lower value 0.998 | S. cerevisiae deletion strains, locus YKL190W, strain CNB1, stronger effect = lower value 1.01 | S. cerevisiae deletion strains, locus YKR001C, strain vps1, stronger effect = lower value 0.966 | S. cerevisiae deletion strains, locus YKR026C, strain gcn3, stronger effect = lower value 1.03 | S. cerevisiae deletion strains, locus YKR091W, strain srl3, stronger effect = lower value 1.01 | S. cerevisiae deletion strains, locus YLL001W, strain dnm1, stronger effect = lower value 0.991 | S. cerevisiae deletion strains, locus YLL026W, stronger effect = lower value 0.997 | S. cerevisiae deletion strains, locus YLL041C, strain sdh2, stronger effect = lower value 1 | S. cerevisiae deletion strains, locus YLR027C, strain aat2, stronger effect = lower value 1 | S. cerevisiae deletion strains, locus YLR039C, strain RIC1, stronger effect = lower value 0.997 | S. cerevisiae deletion strains, locus YLR058C, strain SHM2, stronger effect = lower value 1.01 | S. cerevisiae deletion strains, locus YLR102C, strain apc9, stronger effect = lower value 1.03 | S. cerevisiae deletion strains, locus YLR113W, strain HOG1, stronger effect = lower value 1.14 | S. cerevisiae deletion strains, locus YLR221C, strain rsa3, stronger effect = lower value 1.04 | S. cerevisiae deletion strains, locus YLR258W, strain gsy2, stronger effect = lower value 1.02 | S. cerevisiae deletion strains, locus YLR262C, strain YPT6 (second series), stronger effect = lower value 0.995 | S. cerevisiae deletion strains, locus YLR262C, strain YPT6, stronger effect = lower value 1.08 | S. cerevisiae deletion strains, locus YLR268W, strain sec22, stronger effect = lower value 0.981 | S. cerevisiae deletion strains, locus YLR320W, strain mms22, stronger effect = lower value 1.07 | S. cerevisiae deletion strains, locus YLR330W, strain CHS5, stronger effect = lower value 1.01 | S. cerevisiae deletion strains, locus YLR342W, strain FKS1 (second series), stronger effect = lower value 0.854 | S. cerevisiae deletion strains, locus YLR342W, strain FKS1, stronger effect = lower value 0.958 | S. cerevisiae deletion strains, locus YLR357W, strain rsc2, stronger effect = lower value 0.882 | S. cerevisiae deletion strains, locus YLR370C, strain arc18, stronger effect = lower value 1 | S. cerevisiae deletion strains, locus YLR371W, strain rom2, stronger effect = lower value 1.02 | S. cerevisiae deletion strains, locus YLR384C, strain iki3, stronger effect = lower value 0.991 | S. cerevisiae deletion strains, locus YLR418C, strain cdc73, stronger effect = lower value 0.864 | S. cerevisiae deletion strains, locus YML016C, strain PPZ1, stronger effect = lower value 1.01 | S. cerevisiae deletion strains, locus YML032C, strain rad52, stronger effect = lower value 1.06 | S. cerevisiae deletion strains, locus YML120C, strain ndi1, stronger effect = lower value 0.993 | S. cerevisiae deletion strains, locus YML124C, strain tub3, stronger effect = lower value 1.03 | S. cerevisiae deletion strains, locus YMR058W, strain fet3, stronger effect = lower value 1.02 | S. cerevisiae deletion strains, locus YMR078C, strain ctf18, stronger effect = lower value 1.04 | S. cerevisiae deletion strains, locus YMR125W, strain sto1, stronger effect = lower value 1.06 | S. cerevisiae deletion strains, locus YMR129W, stronger effect = lower value 1.01 | S. cerevisiae deletion strains, locus YMR205C, strain PFK2, stronger effect = lower value 1.03 | S. cerevisiae deletion strains, locus YMR223W, strain ubp8, stronger effect = lower value 0.998 | S. cerevisiae deletion strains, locus YMR231W, strain pep5, stronger effect = lower value 0.983 | S. cerevisiae deletion strains, locus YMR307W, strain GAS1, stronger effect = lower value 0.809 | S. cerevisiae deletion strains, locus YNL067W, strain RPL9B, stronger effect = lower value 0.999 | S. cerevisiae deletion strains, locus YNL071W, strain lat1, stronger effect = lower value 1.04 | S. cerevisiae deletion strains, locus YNL128W, strain TEP1, stronger effect = lower value 1.01 | S. cerevisiae deletion strains, locus YNL153C, strain GIM3, stronger effect = lower value 0.99 | S. cerevisiae deletion strains, locus YNL183C, strain NPR1, stronger effect = lower value 0.995 | S. cerevisiae deletion strains, locus YNL233W, strain BNI4, stronger effect = lower value 0.987 | S. cerevisiae deletion strains, locus YNL248C, strain rpa49, stronger effect = lower value 1.08 | S. cerevisiae deletion strains, locus YNL250W, strain rad50, stronger effect = lower value 1.08 | S. cerevisiae deletion strains, locus YNL271C, strain bni1, stronger effect = lower value 0.978 | S. cerevisiae deletion strains, locus YNL298W, strain CLA4, stronger effect = lower value 1 | S. cerevisiae deletion strains, locus YNL307C, strain MCK1, stronger effect = lower value 1.03 | S. cerevisiae deletion strains, locus YNL322C, strain KRE1 (second series), stronger effect = lower value 1.01 | S. cerevisiae deletion strains, locus YNR049C, strain mso1, stronger effect = lower value 1.01 | S. cerevisiae deletion strains, locus YNR052C, strain pop2, stronger effect = lower value 1.01 | S. cerevisiae deletion strains, locus YOL012C, strain htz1 1.51 | S. cerevisiae deletion strains, locus YOL147C, strain pex11, stronger effect = lower value 1.02 | S. cerevisiae deletion strains, locus YOR001W, strain rrp6, stronger effect = lower value 0.96 | S. cerevisiae deletion strains, locus YOR061W, strain CKA2, stronger effect = lower value 0.996 | S. cerevisiae deletion strains, locus YOR069W, strain VPS5, stronger effect = lower value 1.01 | S. cerevisiae deletion strains, locus YOR070C, strain gyp1, stronger effect = lower value 1.01 | S. cerevisiae deletion strains, locus YOR080W, strain dia2, stronger effect = lower value 0.996 | S. cerevisiae deletion strains, locus YOR083W, strain WHI5, stronger effect = lower value 0.958 | S. cerevisiae deletion strains, locus YOR136W, strain idh2, stronger effect = lower value 1.03 | S. cerevisiae deletion strains, locus YOR144C, strain elg1, stronger effect = lower value 1.02 | S. cerevisiae deletion strains, locus YOR184W, strain ser1, stronger effect = lower value 0.999 | S. cerevisiae deletion strains, locus YOR231W, strain MKK1, stronger effect = lower value 1.04 | S. cerevisiae deletion strains, locus YOR265W, strain rbl2, stronger effect = lower value 1 | S. cerevisiae deletion strains, locus YOR270C, strain vph1, stronger effect = lower value 0.964 | S. cerevisiae deletion strains, locus YOR290C, strain snf2, stronger effect = lower value 1.02 | S. cerevisiae deletion strains, locus YOR316C, strain cot1, stronger effect = lower value 1.04 | S. cerevisiae deletion strains, locus YPL051W, strain arl3, stronger effect = lower value 1.07 | S. cerevisiae deletion strains, locus YPL078C, strain atp4, stronger effect = lower value 0.985 | S. cerevisiae deletion strains, locus YPL106C, strain sse1, stronger effect = lower value 0.953 | S. cerevisiae deletion strains, locus YPL240C, strain hsp82, stronger effect = lower value 1.01 | S. cerevisiae deletion strains, locus YPL256C, strain CLN2, stronger effect = lower value 1.09 | S. cerevisiae deletion strains, locus YPR119W, strain clb2, stronger effect = lower value 1.04 | S. cerevisiae deletion strains, locus YPR141C, strain kar3, stronger effect = lower value 1.05 | S. cerevisiae deletion strains, locus YPR163C, strain tif3, stronger effect = lower value 1.03 | S. cerevisiae deletion strains, locus YPR167C, strain met16, stronger effect = lower value 1.04 | S. cerevisiae deletion strains, strain wtn01, stronger effect = lower value 0.998 | S. cerevisiae strains, strain wild type, stronger effect = lower value 1.01
active: S. cerevisiae deletion strains, locus YNL209W, strain ssb2, stronger effect = lower value 0.917 | S. cerevisiae deletion strains, locus YOR106W, strain vam3, stronger effect = lower value 0.844

Source: PubChem BioAssay AID1159580 (chemical genetic matrix, 2015)
